# Read-outs that look alike come from different tables or passages of the source.
# Experiments:
# [1] = test system: AAK1; details: concentration: 1 μM, replicates: in singlicate; n = 1
# [2] = test system: ABL1-nonphosphorylated; details: concentration: 1 μM, replicates: in singlicate; n = 1
# [3] = test system: ABL1-phosphorylated; details: concentration: 1 μM, replicates: in singlicate; n = 1
# [4] = test system: ABL2; details: concentration: 1 μM, replicates: in singlicate; n = 1
# [5] = test system: ACVR1B; details: concentration: 1 μM, replicates: in singlicate; n = 1
# [6] = test system: ACVR1; details: concentration: 1 μM, replicates: in singlicate; n = 1
# [7] = test system: ACVR2A; details: concentration: 1 μM, replicates: in singlicate; n = 1
# [8] = test system: ACVR2B; details: concentration: 1 μM, replicates: in singlicate; n = 1
# [9] = test system: ACVRL1; details: concentration: 1 μM, replicates: in singlicate; n = 1
# [10] = test system: T1, ADCK3; details: concentration: 1 μM, replicates: in singlicate; n = 1
# T1 construct: gene CABC1
# [11] = test system: ADCK4; details: concentration: 1 μM, replicates: in singlicate; n = 1
# [12] = test system: AKT1; details: concentration: 1 μM, replicates: in singlicate; n = 1
# [13] = test system: AKT2; details: n = 1
# [14] = test system: AKT3; details: concentration: 1 μM, replicates: in singlicate; n = 1
# [15] = test system: ALK; details: concentration: 1 μM, replicates: in singlicate; n = 1
# [16] = test system: T2, AMPK-alpha1; details: concentration: 1 μM, replicates: in singlicate; n = 1
# T2 construct: gene PRKAA1
# [17] = test system: T3, AMPK-alpha2; details: concentration: 1 μM, replicates: in singlicate; n = 1
# T3 construct: gene PRKAA2
# [18] = test system: ANKK1; details: concentration: 1 μM, replicates: in singlicate; n = 1
# [19] = test system: T4, ARK5; details: concentration: 1 μM, replicates: in singlicate; n = 1
# T4 construct: gene NUAK1
# [20] = test system: T5, ASK1; details: concentration: 1 μM, replicates: in singlicate; n = 1
# T5 construct: gene MAP3K5
# [21] = concentration: 1 μM, replicates: in singlicate
# 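Also: KINOMEscan kinase panel screen.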
compound,measurement,setting,value
COc1cccc(-c2ccc3c(NC(=O)C4CC4)n[nH]c3n2)c1 [SB-710903],%Inh,[1],12%
same,%Inh,[2],83%
same,%Inh,[3],76%
same,%Inh,[4],24%
same,%Inh,[5],0%
same,%Inh,[6],18%
same,%Inh,[7],0%
same,%Inh,[8],22%
same,%Inh,[9],0%
same,%Inh,[10],3%
same,%Inh,[11],48%
same,%Inh,[12],0%
same,%Inh,[13]; [21],0%
same,%Inh,[14],0%
same,%Inh,[15],29%
same,%Inh,[16],0%
same,%Inh,[17],13%
same,%Inh,[18],0%
same,%Inh,[19],0%
same,%Inh,[20],12%
O=C(Nc1n[nH]c2nc(-c3ccc(O)cc3)ccc12)C1CC1 [SB-710363],%Inh,[1],38%
same,%Inh,[2],88%
same,%Inh,[3],74%
same,%Inh,[4],0%
same,%Inh,[5],0%
same,%Inh,[6],74%
same,%Inh,[7],55%
same,%Inh,[8],50%
same,%Inh,[9],1%
same,%Inh,[10],0%
same,%Inh,[11],0%
same,%Inh,[12],0%
same,%Inh,[13]; [21],0%
same,%Inh,[14],61%
same,%Inh,[15],0%
same,%Inh,[16],0%
same,%Inh,[17],0%
same,%Inh,[18],0%
same,%Inh,[19],0%
same,%Inh,[20],18%
CC(C)(C)c1ccc2nccc(Nc3cccc(O)c3)c2c1 [GW856795],%Inh,[1],0%
same,%Inh,[2],86%
same,%Inh,[3],85%
same,%Inh,[4],33%
same,%Inh,[5],0%
same,%Inh,[6],8%
same,%Inh,[7],26%
same,%Inh,[8],63%
same,%Inh,[9],0%
same,%Inh,[10],0%
same,%Inh,[11],41%
same,%Inh,[12],0%
same,%Inh,[13]; [21],0%
same,%Inh,[14],0%
same,%Inh,[15],39%
same,%Inh,[16],0%
same,%Inh,[17],0%
same,%Inh,[18],0%
same,%Inh,[19],0%
same,%Inh,[20],0%
Cl.Cl.NCC(NC(=O)c1cc(-c2ccccc2)c(-c2ccnc3[nH]ccc23)s1)c1ccccc1 (centres unmarked) [GSK1321561],%Inh,[1],47%
same,%Inh,[2],89%
same,%Inh,[3],90%
same,%Inh,[4],87%
same,%Inh,[5],0%
same,%Inh,[6],10%
same,%Inh,[7],4%
same,%Inh,[8],18%
same,%Inh,[9],0%
same,%Inh,[10],95.3%
same,%Inh,[11],89%
same,%Inh,[12],57%
same,%Inh,[13]; [21],0%
same,%Inh,[14],80%
same,%Inh,[15],27%
same,%Inh,[16],5%
same,%Inh,[17],0%
same,%Inh,[18],0%
same,%Inh,[19],16%
same,%Inh,[20],0%
CCn1c(-c2nonc2N)nc2c(C#CC(C)(C)O)ncc(OCCCCN)c21.O=C(O)C(F)(F)F.O=C(O)C(F)(F)F [GSK507274],%Inh,[1],41%
same,%Inh,[2],0%
same,%Inh,[3],4%
same,%Inh,[4],11%
same,%Inh,[5],0%
same,%Inh,[6],3%
same,%Inh,[7],7%
same,%Inh,[8],0%
same,%Inh,[9],0%
same,%Inh,[10],26%
same,%Inh,[11],13%
same,%Inh,[12],93.5%
same,%Inh,[13]; 1 µM,99.1%
same,%Inh,[14],72%
same,%Inh,[15],28%
same,%Inh,[16],1%
same,%Inh,[17],0%
same,%Inh,[18],0%
same,%Inh,[19],50%
same,%Inh,[20],0%
Cc1ccc(F)c(C(=O)Nc2cccc(-c3nn4ccccc4c3-c3ccnc(Nc4cccc(F)c4)n3)c2)c1F [GSK361061],%Inh,[1],16%
same,%Inh,[2],26%
same,%Inh,[3],0%
same,%Inh,[4],62%
same,%Inh,[5],60%
same,%Inh,[6],23%
same,%Inh,[7],7%
same,%Inh,[8],43%
same,%Inh,[9],38%
same,%Inh,[10],0%
same,%Inh,[11],37%
same,%Inh,[12],0%
same,%Inh,[13]; [21],7%
same,%Inh,[14],0%
same,%Inh,[15],7%
same,%Inh,[16],8%
same,%Inh,[17],17%
same,%Inh,[18],33%
same,%Inh,[19],20%
same,%Inh,[20],2%
COc1cc(Nc2ncc3c(C)nc(-c4cc5ccccc5[nH]4)n3n2)cc(OC)c1OC [GW869516],%Inh,[1],0%
same,%Inh,[2],32%
same,%Inh,[3],24%
same,%Inh,[4],21%
same,%Inh,[5],8%
same,%Inh,[6],0%
same,%Inh,[7],9%
same,%Inh,[8],24%
same,%Inh,[9],0%
same,%Inh,[10],22%
same,%Inh,[11],3%
same,%Inh,[12],8%
same,%Inh,[13]; [21],0%
same,%Inh,[14],0%
same,%Inh,[15],0%
same,%Inh,[16],89%
same,%Inh,[17],61%
same,%Inh,[18],0%
same,%Inh,[19],0%
same,%Inh,[20],0%
Cc1ccc(C(=O)N2CC[C@@H](O)C2)cc1-n1c(C)cc(OCc2ccc(F)cc2F)c(Br)c1=O,%Inh,[1],0%
same,%Inh,[2],92.1%
same,%Inh,[3],90.5%
same,%Inh,[4],72%
same,%Inh,[5],12%
same,%Inh,[6],0%
same,%Inh,[7],31%
same,%Inh,[8],0%
same,%Inh,[9],0%
same,%Inh,[10],0%
same,%Inh,[11],66%
same,%Inh,[12],0%
same,%Inh,[13]; [21],0%
same,%Inh,[14],0%
same,%Inh,[15],0%
same,%Inh,[16],2%
same,%Inh,[17],0%
same,%Inh,[18],0%
same,%Inh,[19],0%
same,%Inh,[20],0%
Cl.Cl.NCC(NCc1ccc(-c2ccnc3[nH]ccc23)s1)c1ccccc1 (centres unmarked) [GSK1321565],%Inh,[1],67%
same,%Inh,[2],0%
same,%Inh,[3],0%
same,%Inh,[4],1%
same,%Inh,[5],0%
same,%Inh,[6],18%
same,%Inh,[7],0%
same,%Inh,[8],0%
same,%Inh,[9],0%
same,%Inh,[10],25%
same,%Inh,[11],44%
same,%Inh,[12],71%
same,%Inh,[13]; [21],25%
same,%Inh,[14],71%
same,%Inh,[15],64%
same,%Inh,[16],45%
same,%Inh,[17],28%
same,%Inh,[18],22%
same,%Inh,[19],82%
same,%Inh,[20],16%
CN(C)Cc1ccc(-c2ccc3c(Nc4ccc(Oc5ccccn5)cc4)ccnc3c2)o1 [GW567148],%Inh,[1],0%
same,%Inh,[2],89%
same,%Inh,[3],32%
same,%Inh,[4],18%
same,%Inh,[5],0%
same,%Inh,[6],0%
same,%Inh,[7],0%
same,%Inh,[8],38%
same,%Inh,[9],0%
same,%Inh,[10],0%
same,%Inh,[11],0%
same,%Inh,[12],0%
same,%Inh,[13]; [21],0%
same,%Inh,[14],0%
same,%Inh,[15],22%
same,%Inh,[16],8%
same,%Inh,[17],0%
same,%Inh,[18],0%
same,%Inh,[19],18%
same,%Inh,[20],0%

# — article PMC5540273 (PLoS ONE, 2017)
